Test results taken from PubChem BioAssay AID504339 (National Center for Advancing Translational Sciences (NCATS), 2011).
In all, about 390,000 compounds went through this assay and about 17,000 (4.4%) were called active. Another 8% or so got no clear call; they are omitted. Only a selection was taken, and actives are over-represented in it overall. A number with no mark means an inactive call. The call rests on the fitted dose curve; in most records, active means well fitted inhibition curve with a large enough effect; inconclusive means small, poorly fitted or top-dose-only effect; inactive means no such curve, though single readings can be large or run the other way.

target: Lysine-specific demethylase 4A (Homo sapiens) (UniProt O75164); test: qHTS Assay for Inhibitors of JMJD2A-Tudor Domain; settings: AlphaScreen JMJD2A-Tudor / H3K4me3 peptide binding; series mostly up to 114 µM; activity change, negative = inhibition: at the top concentration; further: nearly all actives have a fitted effect of over 50% in size
On the % scale 0 is the no-effect control and ±100 the full control effect; potency means the concentration at half of the fitted maximal effect.

Lysine-specific demethylase 4A (Homo sapiens), sequence (O75164 whole entry, looked up, the tested form may be a part): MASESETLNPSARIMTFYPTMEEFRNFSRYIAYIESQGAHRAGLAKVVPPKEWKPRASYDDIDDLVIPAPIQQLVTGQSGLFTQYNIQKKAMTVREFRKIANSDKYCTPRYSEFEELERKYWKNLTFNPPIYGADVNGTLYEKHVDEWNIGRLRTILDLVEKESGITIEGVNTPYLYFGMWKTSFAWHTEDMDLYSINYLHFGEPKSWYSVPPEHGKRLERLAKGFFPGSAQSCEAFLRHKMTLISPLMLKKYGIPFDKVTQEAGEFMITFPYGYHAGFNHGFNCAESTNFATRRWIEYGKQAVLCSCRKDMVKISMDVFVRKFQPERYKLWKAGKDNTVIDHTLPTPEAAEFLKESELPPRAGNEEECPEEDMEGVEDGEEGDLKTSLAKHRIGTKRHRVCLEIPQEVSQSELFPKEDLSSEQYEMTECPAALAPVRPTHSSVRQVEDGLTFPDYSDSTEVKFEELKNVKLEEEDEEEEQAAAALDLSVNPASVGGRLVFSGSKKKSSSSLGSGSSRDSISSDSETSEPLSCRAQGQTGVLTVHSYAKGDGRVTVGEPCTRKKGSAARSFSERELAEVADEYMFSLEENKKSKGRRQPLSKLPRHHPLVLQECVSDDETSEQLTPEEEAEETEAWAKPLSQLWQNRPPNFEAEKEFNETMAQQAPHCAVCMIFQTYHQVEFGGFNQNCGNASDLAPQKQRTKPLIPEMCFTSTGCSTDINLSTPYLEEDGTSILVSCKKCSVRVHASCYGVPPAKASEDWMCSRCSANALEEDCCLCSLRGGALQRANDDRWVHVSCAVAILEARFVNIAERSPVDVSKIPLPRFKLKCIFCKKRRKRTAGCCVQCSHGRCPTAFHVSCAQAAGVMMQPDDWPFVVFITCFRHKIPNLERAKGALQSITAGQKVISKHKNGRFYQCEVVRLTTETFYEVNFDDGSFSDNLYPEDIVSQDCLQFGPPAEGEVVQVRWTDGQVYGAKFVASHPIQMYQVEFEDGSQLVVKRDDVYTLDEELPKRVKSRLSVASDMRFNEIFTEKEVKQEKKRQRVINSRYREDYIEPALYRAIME

Row | SMILES | activity change, negative = inhibition | Potency
1 | Cc1ccc(C)c(Nc2nnc(-c3ccc(C)c(S(=O)(=O)N4CCCCC4)c3)c3ccccc23)c1 | -15.7% | 
2 | O=C1c2ccccc2-c2ncnc3c(N4CCOCC4)cc(N4CCOCC4)c1c23 |  | 44.7 µM (active)
3 | CCc1nn(CC(=O)Nc2cc(C)cc(C)c2)c(=O)c2cc3sccc3n12 | -14.9% | 
4 | COc1ccc(Cl)cc1NC(=O)CSc1nc2ccccc2c2nc(-c3ccccc3)nn12 | -16.3% | 
5 | COc1ccc(CC(=O)Nc2ccccc2NC(=O)c2ccco2)cc1OC | 6.04% | 
6 | COc1ccccc1N1CCN(c2ncnc3onc(-c4cccc(Cl)c4)c23)CC1 | -13.2% | 
7 | Cc1ccc(C)c(N2CCN(Cc3nnc(-c4ccccc4)o3)CC2)c1 | -4.79% | 
8 | CCC(=O)N1CCc2cc(S(=O)(=O)NC(C(=O)Nc3ccc(C(C)=O)cc3)C(C)C)ccc21 (configuration not stated) | -12.7% | 
9 | CCOc1ccc(S(=O)(=O)c2cn(Cc3ccccc3)c3ccc(OCC)cc3c2=O)cc1 | -4.3% | 
10 | CN(Cc1ccccc1)c1ccc(-c2nc(-c3ccccc3)no2)cc1[N+](=O)[O-] | -8.94% | 
11 | CC(C)OC(=O)c1ccc(NCc2cc(O)ccc2O)cc1Cl |  | 10 µM (active)
12 | CSc1ccc(CCNC(=O)c2cc(C)nc3c2c(C)nn3-c2cccc(F)c2)cc1 | 7.77% | 
13 | COc1ccc(N2CCC(N3CCN(C)C(CCO)C3)CC2)cc1 (configuration not stated) | -3.23% | 
14 | CCOC(=O)N1CCN(C(=O)C(=O)Nc2sc3c(c2C#N)CC(C)(C)OC3)CC1 | -9.02% | 
15 | Cc1nc2nc(SCC(=O)NC3CCC(C)CC3)nn2c(C)c1Cc1ccccc1Cl (configuration not stated) | -31.5% | 
16 | O=C1C[C@@H](c2ccc3ccccc3c2)N1S(=O)(=O)c1ccccc1[N+](=O)[O-] | -23.4% | 
17 | CCc1ccc(NC(=O)c2cc(S(=O)(=O)NC3CCCCCC3)ccc2F)cc1 | -16.5% | 
18 | CCOc1ccc(C2c3[nH]c4ccccc4c3CCN2Cc2cn(CC)nc2C)cc1 (configuration not stated) | -29.1% | 
19 | S=c1[nH]nc(-c2ccco2)n1/N=C/c1ccccc1 |  | 3.55 µM (active)
20 | CC1=C(C(=O)OCC(C)C)C(c2ccc(OCc3ccccc3)cc2)N2C(=O)CCSC2=N1 (configuration not stated) | -15.6% | 
21 | C=CCOc1cccc(CNCc2cccnc2)c1 | -16.4% | 

Row | SMILES | activity change, negative = inhibition | Potency
22 | CC(CNC(=O)Cn1cnc2c(OCc3ccccc3)ncnc21)c1ccccc1 (configuration not stated) | -17.3% | 
23 | CCOC(=O)c1c(N)n(-c2cccc(C)c2C)c2nc3ccccc3nc12 | -12.1% | 
24 | Cc1ccccc1CNC(=O)Cn1c(C)c2cnn(-c3ccccc3)c(=O)c2c1C | -6.71% | 
25 | CC(C)(C)OC(=O)N1CCC(c2c(C(=O)NCc3ccccn3)cnn2-c2ccc(F)cc2)CC1 | -5.83% | 
26 | O=S(=O)(c1cccs1)N1CCN(Cc2ccccc2)CC1 | -5.93% | 
27 | O=C1/C(=C/c2ccc(F)cc2)SC(=S)N1NS(=O)(=O)c1ccccc1 | -31.5% | 
28 | CC1CCN(C(=O)c2ccc3c(c2)NC(=O)CN3)CC1 | -2.74% | 
29 | CC(C)=CCc1ccc(O)c(=O)cc1C(C)C |  | 56.2 µM (active)
30 | CCCC/S(C)=N/S(=O)(=O)c1ccc(C)cc1 (configuration not stated) | -1.74% | 
31 | COc1ccc(C)cc1Nc1n[n+](-c2ccccc2)c(-c2cccc(Cl)c2Cl)s1 | -25.9% | 
32 | CCCCCn1c(CCCNC(=O)c2ccccc2OC)nc2ccccc21 | -15.7% | 
33 | O=C(NCCCc1ccccc1)c1ccc2c(c1)sc1nc(-c3ccc(F)cc3)cn12 | -15.5% | 
34 | Cc1ccc(C)c(Cn2c(C)c(CNCc3ccc(F)cc3)c(C(=O)O)c2C)c1 | -25.5% | 
35 | Cc1oc2c(C)c3oc(=O)c(CC(=O)N[C@@H](CC(C)C)C(=O)N[C@@H](Cc4ccccc4)C(=O)O)c(C)c3cc2c1C |  | 56.2 µM (active)
36 | Cc1ccc2c(=O)c(C(=O)c3cccc(Cl)c3)cn(CC(=O)NCc3ccccc3)c2n1 | 0.962% | 
37 | O=C(CSc1ncc(-c2ccccc2)[nH]1)Nc1ccc(F)cc1F | -25.7% | 
38 | CCCCN1C(=O)CCC(C(=O)O)C1c1ccc(OC)cc1 (configuration not stated) |  | 89.1 µM (active)
39 | Cc1ccc(N2C(=O)CC(Sc3ncn[nH]3)C2=O)cc1 (configuration not stated) |  | 28.2 µM (active)
40 | O=C(CC1SC(N2CCOCC2)=NC1=O)Nc1ccccc1F (configuration not stated) | -19% | 
41 | O=C1CCCCN1CCCC(=O)N1CCCC(Nc2ccc(F)cc2)C1 (configuration not stated) | -26.6% | 
42 | O=S(=O)(c1ccc2c(c1)OCCCO2)N1CCN(S(=O)(=O)c2c(F)cccc2F)CC1 | -14.4% | 

Row | SMILES | activity change, negative = inhibition | Potency
43 | COc1ccccc1-n1ccnc(SCC(=O)NC2CCCCC2)c1=O |  | 35.5 µM (active)
44 | O=C(Nc1ccc(C(=O)OCc2cc(=O)n3nc(C4CC4)sc3n2)cc1)c1ccc(F)cc1 | 8.94% | 
45 | COc1cccc(C(=O)OCc2cc(=O)oc3c(C)c(C)ccc23)c1OC |  | 79.4 µM (active)
46 | CC(=O)c1ccc(NC(=O)C2CCN(S(=O)(=O)c3c(C)noc3/C=C/c3ccc(C)cc3)CC2)cc1 | -16.6% | 
47 | CCCCCn1c(=O)[nH]c2cc(C(=O)Nc3cc(C)cc(C)c3)ccc2c1=O | -7.85% | 
48 | Cc1cccc(N2CCN(C(c3ccccc3)c3nnnn3CC3CCCO3)CC2)c1C (configuration not stated) | -8.9% [at 11.4 µM] | 
49 | CCCCOc1ccc(C(=O)Nc2cccc(-c3nc4ccccc4o3)c2C)cc1 | -13.1% | 
50 | Cc1ccc(-n2ncc3c(=O)n(Cc4cccc(C(F)(F)F)c4)cnc32)cc1C | 0.336% | 
51 | CSCCC(C(=O)NC1=NCCS1)N1C(=O)c2ccccc2C1=O (configuration not stated) |  | 79.4 µM (active)
52 | Cc1ccc(-c2ccc(CCC(=O)O)n2-c2ccc(C(N)=O)cc2)cc1 | -22.9% | 
53 | COc1ccc(NS(=O)(=O)c2ccc(Oc3c(C#N)cccc3C#N)cc2)cc1 | -9.79% | 
54 | CCOc1ccccc1NC(=O)Cn1c(=O)n(Cc2ccco2)c(=O)c2sc3ccccc3c21 | -20.5% | 
55 | S=C(NCCC1=CCCCC1)Nc1ccccc1 | -2.58% | 
56 | COc1ccc(-c2cn3c(n2)sc2cc(C(=O)Nc4ccc(F)cc4)ccc23)cc1 |  | inactive
57 | COc1ccccc1N1CCN(C2C(=O)c3ccccc3N2C(C)=O)CC1 (configuration not stated) | -22.4% | 
58 | COc1ccccc1N1CCN(/N=C\C(Br)=C\c2ccccc2)CC1 |  | 39.8 µM (active)
59 | COc1ccc(Cn2c(=S)[nH]c3cc(C(=O)NCCCN4CCOCC4)ccc3c2=O)cc1 | -18.9% | 
60 | Oc1oc(-c2ccccc2Br)nc1/C=N/c1ccccn1 | -28.1% | 
61 | CCCCCn1c(=O)[nH]c2cc(C(=O)Nc3ccc(F)cc3)ccc2c1=O | -2.39% | 
62 | c1ccc(COc2ccccc2CNCc2cccnc2)cc1 | -35.1% | 
